Source: PubChem (National Center for Advancing Translational Sciences (NCATS))
KCNH2 3.1 inh: qHTS for Inhibitors of KCHN2 3.1: Mutant qHTS | activity change, % (tested at about 1.8 µM) | 340,000 compounds, 0.95% hits | U2OS KCNH2 3.1, thallium flux FluxOr; hits give low values | Potassium voltage-gated channel subfamily H member 2, brain isoform KCNH2 3.1 (human);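 active means maximum activity change below -70%; inconclusive means maximum activity change from -70% to -50%; inactive means maximum activity change above -50%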;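 further: thallium influx rate constant from kinetic fluorescence after stimulation buffer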
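Normalized rate constant (relative to positive and negative DMSO controls) derived from a 2 min kinetic fluorescence read after stimulation; U2OS cells expressing the 3.1 isoform via virus at 1.77 x 10^8 /mL.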
hERG WT inh: qHTS for Inhibitors of KCHN2 3.1: Wildtype qHTS; Voltage-gated inwardly rectifying potassium channel KCNH2 (Homo sapiens), Q12809; U2OS, BacMam KCNH2, thallium flux FluxOr; hits give low values; activity change, % at 1.84 µM; 340,000 compounds, 0.37% hits; AID 720551, 2013;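 active means maximum activity change below -70%; inconclusive means maximum activity change between -70% and -50%; inactive means maximum activity change above -50%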
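U2OS cells were transduced with wild-type KCNH2 virus (2.03 x 10^8 / mL) for 4 h at room temperature, then cultured overnight at 37 C. Thallium flux was read with FluxOr dye. Rate constants were normalized to DMSO controls.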
SW480 rereplic: A quantitative high throughput screen for small molecules that induce DNA re-replication in SW480 colon adenocarcinoma cells; 340,000 compounds, 1.8% hits; Potency, µM (doses to about 46.1 µM), most hits filed as activators; SW480 DNA re-replication, Hoechst DNA content imaging, 48 h; further: nearly all actives have a fitted effect of over 55% in size
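Readout is total intensity of Hoechst-stained nuclei, excited at 405 nm and collected at 500-530 nm. Compound treatment lasted 48 hr at 37 C in 5% CO2 before staining.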
KB-V1 MDR tox: qHTS assay for MDR1-selective chemotherapeutics: Primary screen using the drug-selected MDR subline cells KB-V1; 400,000 compounds, 3.4% hits; AID 1347076, 2019; Potency, µM (doses to about 46.1 µM), hits mostly cytotoxic; KB-V1 MDR cells viability, CellTiter-Glo, 72 h; further: nearly all actives have a fitted effect of over 60% in size
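Drug-selected KB-V1 cells, grown in DMEM lacking phenol red with 10% FBS, receive compound titrations; after three days at 37 degrees C, surviving cell ATP is quantified by CellTiter-Glo luminescence and responses normalized and curve-fitted.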
KB-3-1 cytotox: qHTS assay for MDR1-selective chemotherapeutics: Primary screen using the parental adenocarcinoma cell KB-3-1; 400,000 compounds, 1.4% hits; KB-3-1 viability, CellTiter-Glo ATP luminescence, 72 h; Potency, µM (titrated, usually from 46.1 µM), hits mostly cytotoxic; further: nearly all actives have a fitted effect of over 60% in size
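Cells are dispensed, compounds pinned in, plates held at 37 °C for 72 h, then CellTiter-Glo is added and luminescence read after 10 minutes. Cell line: parental KB-3-1 in phenol-red-free DMEM, 10% FBS.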
MCF10A rerep: A quantitative high throughput screen for small molecules that induce DNA re-replication in MCF 10a normal breast cells | MCF 10A DNA re-replication, Hoechst nuclear intensity, 48 h | Potency, µM (highest dose often 46.1 µM), hits mostly activators | 350,000 compounds, 2.9% hits | AID 624296, 2012; further: nearly all actives have a fitted effect of over 50% in size
Hits are given with their value; i = inactive; ? = inconclusive; nt = no result given. Sampled rows, rich in hits. Any-hit rate of the full collection: about 7.6%. Unless noted, the call rests on the fitted dose curve; in most records, active means well fitted curve in the direction sought with a large enough effect; inconclusive means small, poorly fitted or top-dose-only effect, or another doubt; inactive means no such curve, though single readings can be large; an effect the other way counts as inactive or inconclusive.

SMILES	KCNH2 3.1 inh	hERG WT inh	SW480 rereplic	KB-V1 MDR tox	KB-3-1 cytotox	MCF10A rerep
CCCN(CC(=O)Nc1cc(Cl)cc(Cl)c1)CC(=O)Nc1ccc(F)c(F)c1F	i	i	?	23µM	i	?
Cn1c(SCc2ccccc2F)nc2cccnc21	i	i	i	18µM	i	i
O=C(C1=C[C@@H](C2CCCCC2)C[C@@H](OCc2ccc(CO)cc2)O1)N1CCOCC1	i	i	0.18µM	i	i	i
O=C(CNS(=O)(=O)c1ccc(Br)cc1)NCc1ccncc1	i	i	i	i	i	i
CCN(CC)c1nc2ccccc2nc1C(=O)Nc1ccc(C(C)=O)cc1	nt	nt	nt	i	i	nt
CCOC(=O)c1ccc(Nc2ncnc3ccccc23)cc1	i	i	i	i	i	i
Cc1nc(-c2ccc(F)cc2)c(CC(=O)N2CCN(S(=O)(=O)c3cccc(F)c3)CC2)s1	i	i	i	?	i	i
O=[N+]([O-])c1ccc2nc[nH]c2c1	-83.7	i	i	i	?	i
O=C(N/N=C/c1ccccc1C(=O)O)c1cccc(S(=O)(=O)N2CCCCC2)c1	i	i	?	i	i	i
COc1cc(CN(C(=O)c2ccco2)c2ccc(C)cc2)ccc1O	nt	i	i	13µM	i	i
Cc1ccc(Cl)cc1N1CCN(CC(O)COC(C)C)CC1 (configuration not stated)	-77.2	i	i	i	i	i
CCc1ccc(-n2c(-c3ccccc3)c(C)n3c4c(=O)n(C)c(=O)n(C)c4nc23)cc1	nt	nt	nt	i	i	nt
Cc1ccccc1OCc1nc(-c2ccc(NC(=O)c3ccc4c(c3)OCO4)cc2)no1	i	i	?	?	i	20.6µM
CC(C)Cc1ccc([C@@H](C)C(=O)NS(C)(=O)=O)cc1	nt	nt	i	nt	nt	i
CSc1cccc(NC(=O)COC(=O)C2(c3ccccc3)CC2)c1	i	i	?	18µM	i	i
CCOc1cc(CNCCc2ccc(S(N)(=O)=O)cc2)ccc1OCc1ccc(Cl)cc1	i	i	?	?	?	?
CNc1ccccc1C(=O)OCC(=O)c1ccccc1	i	i	i	i	?	i
Cc1ccc(/C=C2/SC(=S)N(CCC(=O)N3CCN(C)CC3)C2=O)cc1	i	i	i	i	?	i
Cc1nnc2ccc(-c3cccc(NS(=O)(=O)c4ccccc4Cl)c3)nn12	i	i	i	i	?	?
COc1ccccc1NC(=O)Nc1nc(CC(=O)NCc2ccccn2)cs1	i	i	12µM	i	i	?
CCOc1ccc(NC(=O)c2cccc(OC(=S)N3CCOCC3)c2)cc1	i	i	i	?	i	i
Clc1ccc(-c2ccc(/C=N/Nc3cc(N4CCOCC4)nc(N4CCOCC4)n3)o2)cc1	-95.2	?	13µM	?	?	?
COc1cccc(/C=C2\SC(=S)N(CCC(=O)N3CCCCC3CCO)C2=O)c1 (configuration not stated)	i	i	18µM	?	?	23µM
Cc1ccsc1C(=O)N1CCCC(CCC(=O)N2CCN(c3ccccn3)CC2)C1 (configuration not stated)	i	i	i	?	i	6.5µM
CS(=O)(=O)N(CC(=O)N/N=C/c1cc2c(cc1Br)OCO2)c1ccccc1Br	i	i	i	18µM	?	i
SMILES	KCNH2 3.1 inh	hERG WT inh	SW480 rereplic	KB-V1 MDR tox	KB-3-1 cytotox	MCF10A rerep
CCCCCCSc1cc(-c2nc3cc(C)ccn3c2NC2CCCCC2)ccc1OC	i	i	i	i	?	?
COc1ccc(C2NC(=O)N(C)C3=C2C(=O)N(c2ccc(Br)cc2)C3)cc1 (configuration not stated)	nt	nt	nt	i	i	nt
CCOC(=O)C(C(=O)OCC)c1cc(Br)c2noc3c2c1C(=O)c1ccccc1-3	i	i	?	?	5.2µM	?
CC1CN(C(=O)c2ccn(C)n2)CC(C)O1 (configuration not stated)	i	i	i	i	i	i
N#C/C(=C(/O)COc1ccccc1)c1nc2ccccc2s1	i	i	?	i	?	?
COCc1c(C(=O)N2CCN(c3ccccc3C)CC2)oc2ccccc12	i	i	i	20.6µM	i	i
Cc1ccc(S(=O)(=O)Oc2ccc(/C=C3\C(=N)N4N=C(S(C)(=O)=O)SC4=NC3=O)cc2)cc1	-115	i	i	i	i	i
Cc1ccc(C)c(S(=O)(=O)N2CCCCC2CCNC(=O)C(=O)NCc2cccnc2)c1 (configuration not stated)	i	i	?	?	i	i
Cc1ccc(C(C)C)c(OCCNC(=S)Nc2cccc3ccccc23)c1	i	i	5.62µM	i	?	?
N#C/C(=C\c1ccco1)C(=O)NCc1ccccc1	i	nt	i	i	i	i
CCOC(=O)c1c(C)[nH]c(C(=O)COC(=O)c2ccncc2)c1C	i	i	i	7.3µM	?	i
Cc1csc(NC(=O)CSc2ncnc3c2cnn3-c2ccccc2Cl)n1	i	i	i	?	?	22.4µM
CCC(=O)Nc1c(C#N)c2nc3ccccc3nc2n1-c1ccccc1C	i	i	i	i	i	i
O=C(CCl)N(CCc1ccccc1)CCc1ccccc1	i	i	4.11µM	?	?	23.1µM
Cc1ccc(OCC(O)CN2CCc3ccccc3C2)c(C)c1 (configuration not stated)	i	i	i	i	i	i
COc1ccc(C)cc1-n1nnnc1SCC1CCCO1 (configuration not stated)	i	-107.3	i	?	i	i
O=C1c2ccccc2-c2cc([N+](=O)[O-])c([N+](=O)[O-])cc21	nt	nt	nt	i	?	nt
COc1ccc(/C=C\c2nccc3c2[nH]c2ccccc23)cc1	nt	nt	nt	i	i	nt
CN1CCN(c2ccc(NC(=S)NC(=O)c3cccc4ccccc34)cc2)CC1	-79.4	i	?	i	i	i
O=C(c1ccncc1)N(Cc1ccccc1)Cc1nc2ccccc2c(=O)[nH]1	i	i	i	i	i	i
CCCNC(=O)C1CCN(S(=O)(=O)c2c(C)noc2/C=C\c2ccc(OC)cc2)CC1	i	i	i	i	i	i
Nn1c(SCC(=O)NC2CCS(=O)(=O)C2)nnc1-c1ccco1 (configuration not stated)	i	i	i	i	i	i
CCC(c1nnnn1Cc1ccccc1)N(Cc1ccccc1)Cc1cc2cc(C)ccc2[nH]c1=O (configuration not stated)	nt	nt	nt	i	i	nt
